Activity calls are given as the source filed them. The calls were made as follows: active = hit-call score of the fitted dose curve at least 0.9, where 1 is the maximum; inactive = score below 0.9.
What was measured:
[1] = read-out: Tissue Factor, F3 (gene 2152); test: BSK_CASM3C_TissueFactor: BioMAP Diversity Plus: CASM3C Assay for Tissue Factor Biomarker Activity (AID 2283052); conditions: primary human coronary artery smooth muscle cells; actives raise or lower the signal;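 also: cell surface tissue factor protein level read by ELISA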
[2] = read-out: Interferon-gamma inducible Protein 10 (IP10), CXCL10 (gene 3627); test: BSK_hDFCGF_IP10: BioMAP Diversity Plus: hDFCGF Assay for Interferon-gamma inducible Protein 10 (IP10) Biomarker Activity (AID 2283053); conditions: primary human foreskin fibroblasts; actives raise or lower the signal
Procedure, shortened: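 Primary foreskin fibroblasts, human; 24 h compound exposure; IP-10 by ELISA; bidirectional fit vs DMSO.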

[3] = read-out: Urokinase-type plasminogen activator receptor (uPAR), PLAUR (gene 5329); test: BSK_CASM3C_uPAR: BioMAP Diversity Plus: CASM3C Assay for Urokinase-type plasminogen activator receptor (uPAR) Biomarker Activity (AID 2283054); conditions: primary human coronary artery smooth muscle cells; actives raise or lower the signal;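 also: cell-surface uPAR protein level quantified by ELISA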
[4] = read-out: Vascular cell adhesion molecule 1 (VCAM1), VCAM1 (gene 7412); test: BSK_CASM3C_VCAM1: BioMAP Diversity Plus: CASM3C Assay for Vascular cell adhesion molecule 1 (VCAM1) Biomarker Activity (AID 2283055); conditions: primary human coronary artery smooth muscle cells; actives raise or lower the signal;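 also: VCAM-1 protein level quantified by ELISA on the cells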
[5] = read-out: Collagen III, COL3A1 (gene 1281); test: BSK_hDFCGF_CollagenIII: BioMAP Diversity Plus: hDFCGF Assay for Collagen III Biomarker Activity (AID 2283056); conditions: primary human foreskin fibroblasts; actives raise or lower the signal
Procedure, shortened: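 Human foreskin fibroblast primary cultures sampled 24 h after dosing; Collagen III quantified by ELISA. Signal fitted bidirectionally against DMSO baseline.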

[6] = read-out: Epidermal growth factor receptor (EGFR), EGFR (gene 1956); test: BSK_hDFCGF_EGFR: BioMAP Diversity Plus: hDFCGF Assay for Epidermal growth factor receptor (EGFR) Biomarker Activity (AID 2283057); conditions: primary human foreskin fibroblasts; actives raise or lower the signal
Procedure, shortened: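 hDFCGF system, primary human foreskin fibroblasts; compound 24 h; EGFR measured by ELISA; DMSO = negative control/baseline; bidirectional fitting.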

[7] = read-out: Interleukin-8 (IL8), CXCL8 (gene 3576); test: BSK_hDFCGF_IL8: BioMAP Diversity Plus: hDFCGF Assay for Interleukin-8 (IL8) Biomarker Activity (AID 2283058); conditions: primary human foreskin fibroblasts; actives raise or lower the signal
Procedure, shortened: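 Primary human foreskin fibroblasts (hDFCGF system) dosed with chemical; IL-8 measured by ELISA 24 hours later. Bidirectional curve fitting relative to DMSO baseline; cytotoxicity tracked in parallel cultures by SRB total protein staining.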

[8] = BSK_hDFCGF_Proliferation: Cell Proliferation Assessment in the BioMAP Diversity Plus: hDFCGF Assay (AID 2283059); conditions: primary human foreskin fibroblasts;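 also: curves fitted for both rise and fall of signal versus DMSO baseline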
Procedure, shortened: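 Sub-confluent human foreskin fibroblast cultures receive test chemical […]. Relative cell number is quantified by sulforhodamine B staining (0.1%, after 10% TCA fixation) at 560 nm, with bidirectional fitting referenced to DMSO.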

[9] = read-out: Macrophage colony-stimulating factor (MCSF), CSF1 (gene 1435); test: BSK_hDFCGF_MCSF: BioMAP Diversity Plus: hDFCGF Assay for Macrophage colony-stimulating factor (MCSF) Biomarker Activity (AID 2283060); conditions: primary human foreskin fibroblasts; actives raise or lower the signal
Procedure, shortened: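 Human foreskin fibroblast primary cultures; M-CSF measured by ELISA 24 hours after chemical dosing. Bidirectional fitting relative to DMSO, with overt cytotoxicity tracked by parallel SRB total-protein staining (0.1% SRB, 10% TCA fixation, 560 nm).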

[10] = BSK_hDFCGF_SRB: Viability Assessment in the BioMAP Diversity Plus: hDFCGF Assay (AID 2283061); conditions: primary human foreskin fibroblasts;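 also: cells exposed to compound for 24 h before the read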
Procedure, shortened: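 Human foreskin fibroblasts in 96-well plates were treated 24 h. Total protein was measured by 0.1% SRB staining after 10% TCA fixation, read at 560 nm. Data were fitted bidirectionally against DMSO.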

[11] = read-out: TIMP metallopeptidase inhibitor 1 (TIMP1), TIMP1 (gene 7076); test: BSK_hDFCGF_TIMP1: BioMAP Diversity Plus: hDFCGF Assay for TIMP metallopeptidase inhibitor 1 (TIMP1) Biomarker Activity (AID 2283062); conditions: primary human foreskin fibroblasts; actives raise or lower the signal
Procedure, shortened: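 Human foreskin fibroblast primary cultures dosed for 24 h; secreted/surface TIMP-1 quantified by ELISA. Bidirectional curve fitting against DMSO baseline; cytotoxicity tracked in parallel cultures by SRB total-protein staining.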

[12] = read-out: Monokine induced gamma interferon (MIG), CXCL9 (gene 4283); test: BSK_hDFCGF_MIG: BioMAP Diversity Plus: hDFCGF Assay for Monokine induced gamma interferon (MIG) Biomarker Activity (AID 2283063); conditions: primary human foreskin fibroblasts; actives raise or lower the signal
Procedure, shortened: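 MIG/CXCL9 measured by ELISA 24 h after dosing primary human skin fibroblasts. Activity fitted in both directions against DMSO controls. Cytotoxicity was checked in parallel cultures by SRB staining read at 560 nm.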

[13] = read-out: Matrix Metallopeptidase 1 (MMP1), MMP1 (gene 4312); test: BSK_hDFCGF_MMP1: BioMAP Diversity Plus: hDFCGF Assay for Matrix Metallopeptidase 1 (MMP1) Biomarker Activity (AID 2283064); conditions: primary human foreskin fibroblasts; actives raise or lower the signal
Procedure, shortened: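 hDFCGF primary fibroblasts (human foreskin); chemical added; 24 h; MMP1 by ELISA; bidirectional fit vs DMSO.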

[14] = read-out: Vascular cell adhesion molecule 1 (VCAM1), VCAM1 (gene 7412); test: BSK_hDFCGF_VCAM1: BioMAP Diversity Plus: hDFCGF Assay for Vascular cell adhesion molecule 1 (VCAM1) Biomarker Activity (AID 2283065); conditions: primary human foreskin fibroblasts; actives raise or lower the signal;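 as to AC50: VCAM-1 protein level quantified by ELISA after 24 h chemical exposure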
Procedure, shortened: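 Human foreskin fibroblast primary cells dosed with chemical, VCAM-1 measured by ELISA at 24 h. Bidirectional curve fitting relative to DMSO as negative control/baseline.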

[15] = read-out: Plasminogen activator inhibitor-1 (PAI1), SERPINE1 (gene 5054); test: BSK_hDFCGF_PAI1: BioMAP Diversity Plus: hDFCGF Assay for Plasminogen activator inhibitor-1 (PAI1) Biomarker Activity (AID 2283066); conditions: primary human foreskin fibroblasts; actives raise or lower the signal
Procedure, shortened: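 Primary dermal fibroblasts (human foreskin), hDFCGF system; compound 24 h; PAI-1 by ELISA; bidirectional fit vs DMSO control.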

[16] = read-out: Intercellular Adhesion Molecule 1 (ICAM1), ICAM1 (gene 3383); test: BSK_KF3CT_ICAM1: BioMAP Diversity Plus: KF3CT Assay for Intercellular Adhesion Molecule 1 (ICAM1) Biomarker Activity (AID 2283067); conditions: primary human keratinocytes with fibroblasts; actives raise or lower the signal
Procedure, shortened: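 Human keratinocyte–foreskin fibroblast co-culture was treated for 24 h. Cell-surface ICAM-1 was quantified by ELISA, fitted bidirectionally relative to DMSO. Cytotoxicity was checked in parallel cultures by SRB total-protein staining.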

[17] = read-out: Interferon-gamma inducible Protein 10 (IP10), CXCL10 (gene 3627); test: BSK_KF3CT_IP10: BioMAP Diversity Plus: KF3CT Assay for Interferon-gamma inducible Protein 10 (IP10) Biomarker Activity (AID 2283068); conditions: primary human keratinocytes with fibroblasts; actives raise or lower the signal
Procedure, shortened: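 ELISA read-out of IP-10 after 24 h chemical dosing of human skin primary co-culture (keratinocytes, foreskin fibroblasts). Gain or loss of signal relative to DMSO, bidirectional curve fit.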

[18] = BSK_KF3CT_SRB: Viability Assessment in the BioMAP Diversity Plus: KF3CT Assay (AID 2283069); conditions: primary human keratinocytes with fibroblasts;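 also: total protein by sulforhodamine B staining as a cytotoxicity measure; read 24 h after compound addition; fitted for both signal gain and loss against DMSO baseline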
Procedure, shortened: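 Keratinocytes co-cultured with foreskin fibroblasts (human primary); chemical added, 24 h; fix 10% TCA, stain 0.1% SRB, A560. Bidirectional fit vs DMSO.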

[19] = read-out: Interleukin-1 alpha (IL1a), IL1A (gene 3552); test: BSK_KF3CT_IL1a: BioMAP Diversity Plus: KF3CT Assay for Interleukin-1 alpha (IL1a) Biomarker Activity (AID 2283070); conditions: primary human keratinocytes with fibroblasts; actives raise or lower the signal
Procedure, shortened: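 Chemicals were dosed onto co-cultured human keratinocytes and foreskin fibroblasts, IL-1a was quantified by ELISA at 24 h, and activity was fitted in both directions relative to DMSO controls.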

[20] = read-out: TIMP metallopeptidase inhibitor 2 (TIMP2), TIMP2 (gene 7077); test: BSK_KF3CT_TIMP2: BioMAP Diversity Plus: KF3CT Assay for TIMP metallopeptidase inhibitor 2 (TIMP2) Biomarker Activity (AID 2283071); conditions: primary human keratinocytes with fibroblasts; actives raise or lower the signal
Procedure, shortened: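 Cells: human keratinocytes co-cultured with foreskin fibroblasts. Treat with chemical, 24 h. Measure TIMP-2 by ELISA; fit curves bidirectionally vs DMSO baseline.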

Measured: AC50

NC(=O)N(O)[C@@H]1C=C[C@H](Oc2cccc(Oc3ccc(F)cc3)c2)C1
active: [2] 20 µM | [8] 13.3 µM | [9] 3.97 µM | [14] 8.65 µM | [17] 20 µM
inactive: all other assays above

c1ccc2cc3c(ccc4ccccc43)cc2c1
inactive: all assays above

CC[C@H](c1ccc(O)cc1)[C@@H](CC)c1ccc(O)cc1
inactive: [1] | [3] | [6] | [11]
active: [2] 24.1 µM | [4] 27.4 µM | [5] 15.1 µM | [7] 37.8 µM | [8] 18.8 µM | [9] 29.7 µM | [10] 30.4 µM | [12] 30.6 µM | [13] 31.2 µM | [15] 25 µM | [16] 32.9 µM | [17] 26.5 µM | [18] 32.5 µM | [19] 32 µM | [20] 31.6 µM

CCCOC(=O)c1ccc(O)cc1
inactive: all assays above

Oc1cccc(O)c1
inactive: all assays above

CCCCC(CC)COC(=O)CCCCC(=O)OCc1ccccc1 (stereo not drawn)
inactive: all assays above

CC1=C(/C=C/C(C)=C/C=C/C(C)=C/C(=O)O)C(C)(C)CCC1
inactive: [1] | [3] | [6]
active: [2] 30.2 µM | [4] 20 µM | [5] 15 µM | [7] 38.9 µM | [8] 7.76 µM | [9] 25.2 µM | [10] 34.5 µM | [11] 31.2 µM | [12] 31.8 µM | [14] 18.5 µM | [15] 20 µM | [16] 30.6 µM | [17] 25.6 µM | [18] 32.8 µM | [19] 33.6 µM | [20] 32.3 µM
